Bioassay records deposited in PubChem by National Center for Advancing Translational Sciences (NCATS).
Hits are enriched below; roughly 0.41% of the tested compounds scored in any of these assays.
GAA inhib – blocks human lysosomal alpha-glucosidase; AID 1466; 200,000 tested, 0.005% active; purified human GAA, 4-MU-alpha-glucoside fluorescence; P10253; Potency, µM (highest dose often 76.9 µM), for inactives: at the highest dose activity change, negative = inhibition, most hits filed as inhibitors;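 also: potency is read from the fitted curve at half-maximal effect; plate controls were uninhibited enzyme wells for no effect and no-enzyme background for full effect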
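Compounds are titrated up to 77 uM against 4 nM human enzyme. Substrate 4-methylumbelliferyl-alpha-D-pyranoside (400 uM) reacts 20 min at room temperature in pH 5.0 buffer; liberated 4-methylumbelliferone is read at 440 nm.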
GLA inh pH 4.5 – alpha-galactosidase A (human) inhibition, pH 4.5; P06280; purified enzyme, 4-MU-alpha-Gal fluorescence, pH 4.5; activity change, negative = inhibition, % at 105 µM; 230,000 tested, under 10 active;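 also: 0% = full activity with enzyme and -100% = basal without enzyme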
Target sequence (P06280 whole entry, looked up): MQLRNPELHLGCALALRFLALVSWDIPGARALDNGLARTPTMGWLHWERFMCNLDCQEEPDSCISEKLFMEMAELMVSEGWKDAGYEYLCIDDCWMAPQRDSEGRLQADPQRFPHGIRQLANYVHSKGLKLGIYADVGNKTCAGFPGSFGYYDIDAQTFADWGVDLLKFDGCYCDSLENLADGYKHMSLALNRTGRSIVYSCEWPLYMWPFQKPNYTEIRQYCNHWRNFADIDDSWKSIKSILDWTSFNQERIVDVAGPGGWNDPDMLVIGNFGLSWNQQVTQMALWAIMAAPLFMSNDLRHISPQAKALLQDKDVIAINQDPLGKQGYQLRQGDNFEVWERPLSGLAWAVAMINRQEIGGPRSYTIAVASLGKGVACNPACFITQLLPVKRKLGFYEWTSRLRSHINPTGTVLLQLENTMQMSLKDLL
N370S GC mod – inhibits or activates N370S mutant glucocerebrosidase | N370S GC spleen homogenate, 4MU-glucoside fluorescence | Potency, µM (titrated, usually from 59.4 µM), inactives show at the top dose activity change, negative = inhibition, actives largely listed as inhibitors | 330,000 tested, 0.092% active | AID 2101;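 also: potency is read from the fitted curve at half-maximal effect; 0% = full enzyme activity and -100% = no enzyme basal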
GAA glycogen – inhibitors or activators of human alpha-glucosidase glycogen cleavage | Potency, µM (titrated, usually from 76.4 µM), for the others: at the highest dose activity change, negative = inhibition, usual class: inhibitors | P10253 | AID 2100 | recombinant GAA, glycogen substrate, Amplex Red glucose oxidase fluorescence | 300,000 tested, 0.38% active;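 also: potency is read from the fitted curve at half-maximal effect; 0% = full enzyme reaction and -100% = no-enzyme basal signal; the screen sought inhibitors and activators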
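qHTS, 1536-well; enzyme 4 nM final; cpd up to 77 uM; substrate bovine liver glycogen 30 ug; 50 mM citrate/phosphate pH 5.0, 0.01% Tween-20; 37 C, 40 min; Amplex Red detection 45 min RT; Hill fit → AC50.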
GAA spleen mod – inhibits or activates alpha-glucosidase in human spleen homogenate | Potency, µM (titrated, usually from 79.9 µM), for the others: at the top dose activity change, negative = inhibition, most hits filed as inhibitors | human spleen homogenate, 4-MU-alpha-glucoside fluorescence | P10253 | 240,000 tested, 0.006% active | AID 2112;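 also: potency is read from the fitted curve at half-maximal effect; 0% = enzyme with vehicle and -100% = no enzyme basal signal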
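AC50 values come from Hill-equation fits of concentration-response data, normalized to no-enzyme and full-activity controls. Enzyme source: 1 ug human spleen homogenate; 1 mM fluorogenic 4-MU glucoside, pH 5.0 citrate buffer, 37 C, 40 min.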
aGal spleen mod – inhibitors or activators of human alpha-galactosidase in spleen homogenate; 240,000 tested, 0.008% active; human spleen homogenate, 4MU-alpha-Gal fluorescence, 40 min; Potency, µM (doses to about 80 µM), without a hit: at the highest dose activity change, negative = inhibition, actives largely listed as inhibitors; P06280; AID 2107;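 also: potency is read from the fitted curve at half-maximal effect; 0% = enzyme with vehicle and -100% = no enzyme basal signal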
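Human spleen homogenate (1 ug) was the enzyme source, with 4-methylumbelliferyl-alpha-D-galactopyranoside (1 mM final) in pH 5.0 citrate buffer with 0.01% Tween-20. Compounds were titrated; after 40 min at 37C, NaOH/glycine stop, 4-MU fluorescence read; AC50 from Hill fits.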
Starred values were filed as active, the others as inactive; u = inconclusive; x = no result given; ! = not active in a repeat; [ ] = another dose, or the depositor's remark. Calls follow the shape of the dose curve; as a rule, active = well fitted curve in the direction sought with a large enough effect; inconclusive = small, poorly fitted or top-dose-only effect, or another doubt; inactive = no such curve, though single readings can be large; an effect the other way counts as inactive or inconclusive.

SMILES	GAA inhib	GLA inh pH 4.5	N370S GC mod	GAA glycogen	GAA spleen mod	aGal spleen mod
COc1cc(CNc2ccc3c(c2)CCC3)cc(OC)c1O	5%	3	2%	25µM*	-17%	-10%
O=c1c(O[C@@H]2O[C@H](CO)[C@@H](O)[C@H](O)[C@H]2O)c(-c2ccc(O)c(O)c2)oc2cc(O)cc(O)c12	-1%[15.4 µM]	-15	-15%	3.5µM*	-10%	-7%
CCOc1ccc2c(c1)-c1c(ssc1=S)C(C)(C)N2	-3%	-6	-4%	20µM*	u	-10%
O=C(CSc1nc2ccccc2n1CCc1ccccc1)c1ccc(O)c(O)c1	-4%	-3	2%	4µM*	-16%	-7%
COc1ccc(NCc2ccc([N+](=O)[O-])s2)cc1	0%	5	-4%	u	1%	3%
COCCn1c(NC(=S)NC(=O)C2CC2)cc(=O)[nH]c1=O	6%	10	-2%	31µM*	7%	4%
O=C(N/N=C/c1ccc(O)c(O)c1)NC12CC3CC(CC(C3)C1)C2	x	x	22%	10µM*	x	x
COc1cc(/C=N/Nc2nc3ccccc3[nH]2)ccc1O	3%	6	-10%	22µM*	-19%	7%
Clc1ccc(-c2nc3ncccn3c2Nc2ccc3c(c2)OCCO3)cc1	-3%	5	8%	u	2%	-18%
O=S1(=O)N=C(Oc2cccc3ccccc23)c2ccccc21	-1%	-3	-5%	25µM*	4%	-1%
C=CCNC(=S)Nc1ccc(C(N)=O)cc1	12%	1	2%	3%	-2%	-9%
CC1(C)CC(=O)C2=C(C1)N=C1c3ccccc3C(=O)C1C2c1ccc(Cl)cc1 (configuration not stated)	1%	-18	14µM*	-5%	-4%	3%
COc1ccc(C2NC3=C(CCC3)C3(C#N)C4(N=C(N)C23C#N)OCCO4)cc1 (configuration not stated)	-10%	-5	6%	22µM*	3%	-8%
O=C(Cl)c1cccc([N+](=O)[O-])c1	x	x	-5%	x	12%	5%
CCOc1ccc(N(CC(=O)NCc2ccccc2Cl)S(=O)(=O)c2c(C)[nH]c(=O)[nH]c2=O)cc1	x	x	4µM*	-8%[76.3 µM]	x	x
Cc1ccc(C)c(NS(=O)(=O)c2cc3c(cc2Cl)NC(=O)CO3)c1	x	x	x	-10%[76.3 µM]	x	x
Cc1ccc(C)c(NC(=O)C2CCCN(S(=O)(=O)c3ccc4[nH]c(=O)ccc4c3)C2)c1 (configuration not stated)	x	x	-23%	32µM*	x	x
Clc1ccccc1-c1nc(NCc2cccnc2)c2ccccc2n1	x	x	16µM*	x	3%	9%
Cc1ccc(S(=O)(=O)NNc2ccccc2)cc1	4%	1	x	u	-5%	3%
CCN(CC)S(=O)(=O)c1cc([N+](=O)[O-])ccc1NNC(=O)Nc1ccc(F)cc1	-4%	-6	-3%	u	-10%	-12%
COc1ccc(CNC(=O)CN(c2ccc(C)cc2)S(=O)(=O)c2c(C)n[nH]c2C)cc1	x	x	x	-4%[76.3 µM]	x	x
CCCc1ccc2oc(C(=O)NCCN3CCCC(C(N)=O)C3)c(C)c2c1 (configuration not stated)	x	x	-12%	-1%[76.3 µM]	x	x
Cc1oc2c(O)c(O)ccc2c(=O)c1-c1ccc(Cl)cc1	x	x	-9%	7.1µM*	x	x
Oc1ccc(Nc2nc(-c3ccc(O)cc3)cs2)cc1	-2%	9	16µM*	25µM*	0%	2%
COc1ccc(CN(Cc2ccco2)c2cnc(S(C)(=O)=O)nc2C(=O)Nc2ccc(C)c(Cl)c2)cc1	x	x	x	4%[76.3 µM]	x	x
SMILES	GAA inhib	GLA inh pH 4.5	N370S GC mod	GAA glycogen	GAA spleen mod	aGal spleen mod
Cc1cn2c(=O)cc(COc3cccc(NC(=O)c4ccc(C(C)(C)C)cc4)c3)nc2s1	x	x	x	-2%[76.3 µM]	x	x
OCC1CCCN(C(=S)Nc2ccc(OC(F)F)cc2)C1 (configuration not stated)	3%	-1	-3%	12%	-7%	2%
CCS(=O)(=O)c1ncc(Cl)c(C(=O)N2CCN(c3cccc(Cl)c3)CC2)n1	x	x	x	-6%[76.3 µM]	x	x
Cc1ccc(Nc2cc(C)nc(NCc3ccccc3)n2)cc1	-5%	-16	4%	-3%	-8%	9%
Oc1ccc(/C=N/NC(=S)N/N=C/c2ccc(O)cc2)cc1	5%	3	-4%	3.5µM*	2%	-16%
C/C(CC(=O)Nc1ccc(Cl)c(Cl)c1)=N\NC(N)=S	-12%	1	4%	7.9µM*	-10%	4%
O=S(=O)(NCc1ccco1)c1ccc(S(=O)(=O)N2CCCC2)cc1	u	-6	16%	35µM*	3%	-18%
CCOc1cc(/C=C2/NC(=O)N(Cc3ccccc3F)C2=O)ccc1O	1%	-8	-6%	5.6µM*	-17%	5%
CCCCN1C[C@H](O)[C@@H](O)[C@H](O)[C@H]1CO	6.3µM*	x	x	2.5µM*	1.6µM*	4%
CC(=O)Oc1ccc(-c2csnn2)cc1	1%	-9	4%	-8%	9%	4%
Cc1c(NC(=O)/C(C#N)=C/c2ccc(-c3cccc(Cl)c3)o2)c(=O)n(-c2ccccc2)n1C	u	-9	-11%	-8%	-7%	-9%
O=C(N/N=C/C1CC=CCC1)c1ccccc1O (configuration not stated)	-10%	5	0%	32µM*	-7%	-1%
Cc1cccc(NC(=S)NNC(=S)NCc2ccccc2)c1	-7%	-6	10%[12.8 µM]	7.9µM*	-1%	-5%
